Assays:
Assay in all cases: DAPPL (digital affinity profiling via proximity ligation, sequencing); 10 mM Tris-HCl pH 7.5, 50 mM NaCl, 1 mM DTT, 4% glycerol, room temperature, 30 min; GST-TFs on glutathione beads, 16-mer random dsDNA library, 0.1% formaldehyde crosslink after washing; high values mean tight binding
FEV = target: T1, FEV (Homo sapiens, UniProt Q99581 1-238); conditions: protein: recombinant; tags: N-terminal GST; dsDNA, one strand shown
T1 sequence: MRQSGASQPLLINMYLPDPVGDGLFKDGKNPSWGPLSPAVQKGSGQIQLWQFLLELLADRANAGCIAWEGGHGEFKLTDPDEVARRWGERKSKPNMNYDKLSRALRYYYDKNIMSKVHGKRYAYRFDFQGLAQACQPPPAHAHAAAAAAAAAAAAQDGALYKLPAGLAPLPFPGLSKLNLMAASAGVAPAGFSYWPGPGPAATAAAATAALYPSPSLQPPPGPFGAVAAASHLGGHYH
Procedure, shortened: (§1)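 Binding signal is each hexamer's read frequency for a factor divided by its frequency in the tag-only sample. The factors were GST-fused human transcription factors from yeast, captured on glutathione beads, DNA-barcoded and pooled with that sample. Pools were incubated with 200 nmole of a random double-stranded 16-mer DNA library in Tris/NaCl/DTT/glycerol buffer at room temperature for 30 min, then washed, crosslinked with 0.1% formaldehyde, proximity-ligated with BsaI/T4 ligase (1 h, 37 °C), PCR-amplified and sequenced on an Illumina NextSeq500.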

ETV5 = ETV5 (Homo sapiens, UniProt P41161 1-510); conditions: protein: recombinant; tags: N-terminal GST; dsDNA, one strand shown
Procedure, shortened: as §1

HSF1 = HSF1 (Homo sapiens, UniProt Q00613 1-529); conditions: protein: recombinant; tags: N-terminal GST; chain copies: 3; dsDNA, one strand shown
Procedure, shortened: as §1

ELF4 = ELF4 (Homo sapiens, UniProt Q99607 1-663); conditions: protein: recombinant; tags: N-terminal GST; dsDNA, one strand shown
Procedure, shortened: as §1

ELK4 = target: T2, ELK4 (Homo sapiens, UniProt P28324-2 1-405); conditions: protein: recombinant; tags: N-terminal GST; dsDNA, one strand shown
T2 sequence: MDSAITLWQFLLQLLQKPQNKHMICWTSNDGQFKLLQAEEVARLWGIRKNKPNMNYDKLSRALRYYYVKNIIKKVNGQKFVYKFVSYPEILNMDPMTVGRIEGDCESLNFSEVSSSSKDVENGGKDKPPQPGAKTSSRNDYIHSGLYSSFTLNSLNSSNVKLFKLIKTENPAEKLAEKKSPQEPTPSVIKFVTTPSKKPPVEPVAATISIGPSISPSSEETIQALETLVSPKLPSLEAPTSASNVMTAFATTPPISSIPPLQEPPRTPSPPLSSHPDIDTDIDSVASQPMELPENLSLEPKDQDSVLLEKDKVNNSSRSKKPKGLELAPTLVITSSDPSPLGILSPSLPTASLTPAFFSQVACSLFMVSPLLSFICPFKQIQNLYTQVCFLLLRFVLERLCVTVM
Procedure, shortened: as §1

ETV2 = target: T3, ETV2 (Homo sapiens, UniProt O00321 1-342); conditions: protein: recombinant; tags: N-terminal GST; dsDNA, one strand shown
T3 sequence: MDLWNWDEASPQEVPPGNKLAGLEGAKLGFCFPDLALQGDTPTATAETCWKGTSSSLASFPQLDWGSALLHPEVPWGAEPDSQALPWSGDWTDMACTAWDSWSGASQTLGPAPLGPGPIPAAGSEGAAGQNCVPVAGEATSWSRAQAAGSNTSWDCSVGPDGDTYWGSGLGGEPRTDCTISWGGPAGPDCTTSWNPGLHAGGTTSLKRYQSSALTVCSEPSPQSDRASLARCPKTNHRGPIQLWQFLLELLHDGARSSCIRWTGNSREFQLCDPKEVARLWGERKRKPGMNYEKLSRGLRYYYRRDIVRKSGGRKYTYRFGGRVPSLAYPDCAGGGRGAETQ
Procedure, shortened: as §1

ELF3 = target: T4, ELF3 (Homo sapiens, UniProt P78545 1-371); conditions: protein: recombinant; tags: N-terminal GST; dsDNA, one strand shown
T4 sequence: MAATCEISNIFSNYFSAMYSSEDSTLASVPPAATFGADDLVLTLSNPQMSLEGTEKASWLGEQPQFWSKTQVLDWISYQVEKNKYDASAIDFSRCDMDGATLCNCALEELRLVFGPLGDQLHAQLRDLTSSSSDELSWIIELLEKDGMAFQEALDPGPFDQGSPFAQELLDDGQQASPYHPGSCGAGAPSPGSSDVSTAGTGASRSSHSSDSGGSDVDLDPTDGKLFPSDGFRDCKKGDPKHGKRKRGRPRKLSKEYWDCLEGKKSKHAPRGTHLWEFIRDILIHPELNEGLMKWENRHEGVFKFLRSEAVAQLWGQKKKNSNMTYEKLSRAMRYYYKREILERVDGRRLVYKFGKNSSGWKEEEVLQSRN
Procedure, shortened: as §1

CRX = CRX (Homo sapiens, UniProt O43186 1-299); conditions: protein: recombinant; tags: N-terminal GST; dsDNA, one strand shown
Procedure, shortened: as §1

ETV1 = ETV1 (Homo sapiens, UniProt P50549 1-477); conditions: protein: recombinant; tags: N-terminal GST; dsDNA, one strand shown
Procedure, shortened: as §1

ERF = target: T5, ERF (Homo sapiens, UniProt P50548 1-548); conditions: protein: recombinant; tags: N-terminal GST; dsDNA, one strand shown
T5 sequence: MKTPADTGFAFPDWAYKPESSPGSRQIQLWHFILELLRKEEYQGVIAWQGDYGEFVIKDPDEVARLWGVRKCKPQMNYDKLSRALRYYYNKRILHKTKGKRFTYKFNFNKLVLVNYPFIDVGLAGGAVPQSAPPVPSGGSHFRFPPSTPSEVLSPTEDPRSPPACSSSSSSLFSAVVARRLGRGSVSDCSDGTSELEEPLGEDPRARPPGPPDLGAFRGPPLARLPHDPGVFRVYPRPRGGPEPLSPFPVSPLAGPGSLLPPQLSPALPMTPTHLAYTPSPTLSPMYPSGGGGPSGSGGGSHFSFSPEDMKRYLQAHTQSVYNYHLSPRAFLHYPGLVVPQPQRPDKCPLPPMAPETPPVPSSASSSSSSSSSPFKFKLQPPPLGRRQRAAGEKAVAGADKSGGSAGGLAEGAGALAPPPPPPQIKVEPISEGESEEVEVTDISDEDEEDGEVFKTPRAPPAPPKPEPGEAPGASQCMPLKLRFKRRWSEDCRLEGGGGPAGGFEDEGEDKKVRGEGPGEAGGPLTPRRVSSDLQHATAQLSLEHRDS
Procedure, shortened: as §1

ETV3L = target: T6, ETV3L (Homo sapiens, UniProt Q6ZN32 1-361); conditions: protein: recombinant; tags: N-terminal GST; dsDNA, one strand shown
T6 sequence: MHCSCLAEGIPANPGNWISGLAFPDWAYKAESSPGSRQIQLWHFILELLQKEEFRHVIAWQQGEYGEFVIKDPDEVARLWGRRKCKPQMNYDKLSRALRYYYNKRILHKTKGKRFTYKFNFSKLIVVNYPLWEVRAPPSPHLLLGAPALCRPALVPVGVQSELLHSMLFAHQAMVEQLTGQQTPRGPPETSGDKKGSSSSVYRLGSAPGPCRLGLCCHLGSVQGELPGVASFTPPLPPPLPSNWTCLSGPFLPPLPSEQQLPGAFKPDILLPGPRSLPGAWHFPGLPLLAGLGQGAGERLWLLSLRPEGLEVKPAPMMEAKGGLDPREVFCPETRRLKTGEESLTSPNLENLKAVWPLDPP
Procedure, shortened: as §1

ETS2 = target: T7, ETS2 (Homo sapiens, UniProt P15036 1-469); conditions: protein: recombinant; tags: N-terminal GST; dsDNA, one strand shown
T7 sequence: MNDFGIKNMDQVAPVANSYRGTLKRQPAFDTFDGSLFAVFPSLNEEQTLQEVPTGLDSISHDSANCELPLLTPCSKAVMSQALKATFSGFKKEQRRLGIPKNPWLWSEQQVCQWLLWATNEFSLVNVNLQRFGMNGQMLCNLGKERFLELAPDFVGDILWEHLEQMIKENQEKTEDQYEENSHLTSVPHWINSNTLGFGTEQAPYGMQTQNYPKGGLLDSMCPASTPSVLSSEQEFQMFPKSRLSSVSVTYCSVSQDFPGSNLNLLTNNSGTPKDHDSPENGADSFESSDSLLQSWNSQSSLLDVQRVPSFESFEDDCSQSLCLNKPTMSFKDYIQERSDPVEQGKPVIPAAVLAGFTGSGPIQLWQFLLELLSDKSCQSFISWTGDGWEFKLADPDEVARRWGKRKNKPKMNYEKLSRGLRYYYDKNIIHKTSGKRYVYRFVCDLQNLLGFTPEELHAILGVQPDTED
Procedure, shortened: as §1

SPDEF = target: T8, SPDEF (Homo sapiens, UniProt O95238 1-335); conditions: protein: recombinant; tags: N-terminal GST; dsDNA, one strand shown
T8 sequence: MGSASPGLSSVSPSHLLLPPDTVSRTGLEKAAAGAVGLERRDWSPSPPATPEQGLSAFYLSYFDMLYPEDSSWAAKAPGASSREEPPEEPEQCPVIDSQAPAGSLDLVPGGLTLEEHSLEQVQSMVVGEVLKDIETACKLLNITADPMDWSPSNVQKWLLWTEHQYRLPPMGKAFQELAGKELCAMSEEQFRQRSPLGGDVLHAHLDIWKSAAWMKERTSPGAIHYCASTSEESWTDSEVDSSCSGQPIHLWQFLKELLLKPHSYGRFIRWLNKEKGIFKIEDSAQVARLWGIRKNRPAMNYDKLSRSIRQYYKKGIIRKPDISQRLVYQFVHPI
Procedure, shortened: as §1

ETV7 = target: T9, ETV7 (Homo sapiens, UniProt Q9Y603 1-341); conditions: protein: recombinant; tags: N-terminal GST; dsDNA, one strand shown
T9 sequence: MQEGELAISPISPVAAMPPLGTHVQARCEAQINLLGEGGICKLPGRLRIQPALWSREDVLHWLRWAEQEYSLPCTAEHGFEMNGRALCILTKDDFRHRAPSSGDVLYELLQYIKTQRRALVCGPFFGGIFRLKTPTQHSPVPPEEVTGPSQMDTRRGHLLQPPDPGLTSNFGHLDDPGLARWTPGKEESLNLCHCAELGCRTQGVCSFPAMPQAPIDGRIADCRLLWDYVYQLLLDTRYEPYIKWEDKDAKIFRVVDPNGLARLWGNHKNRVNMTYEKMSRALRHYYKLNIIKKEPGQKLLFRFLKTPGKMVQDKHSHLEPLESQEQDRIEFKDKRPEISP
Procedure, shortened: as §1

ELF5 = target: T10, ELF5 (Homo sapiens, UniProt Q9UKW6-2 1-255); conditions: protein: recombinant; tags: N-terminal GST; dsDNA, one strand shown
T10 sequence: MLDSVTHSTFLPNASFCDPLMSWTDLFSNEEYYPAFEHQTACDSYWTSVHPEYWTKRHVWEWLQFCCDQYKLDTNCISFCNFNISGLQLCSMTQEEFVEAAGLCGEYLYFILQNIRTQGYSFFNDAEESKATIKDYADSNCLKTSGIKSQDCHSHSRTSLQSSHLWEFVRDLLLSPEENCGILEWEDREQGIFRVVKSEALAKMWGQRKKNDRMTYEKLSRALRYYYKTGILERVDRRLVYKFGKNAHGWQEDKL
Procedure, shortened: as §1

ETV3 = target: T11, ETV3 (Homo sapiens, UniProt P41162-2 1-143); conditions: protein: recombinant; tags: N-terminal GST; dsDNA, one strand shown
T11 sequence: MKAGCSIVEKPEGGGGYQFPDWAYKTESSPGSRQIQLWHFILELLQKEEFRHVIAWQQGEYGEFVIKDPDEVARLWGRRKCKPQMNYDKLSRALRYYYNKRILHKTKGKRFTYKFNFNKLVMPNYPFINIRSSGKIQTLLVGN
Procedure, shortened: as §1

ETV6 = ETV6 (Homo sapiens, UniProt P41212 1-452); conditions: protein: recombinant; tags: N-terminal GST; dsDNA, one strand shown
Procedure, shortened: as §1

Chain of ETV5 (P41161 whole entry): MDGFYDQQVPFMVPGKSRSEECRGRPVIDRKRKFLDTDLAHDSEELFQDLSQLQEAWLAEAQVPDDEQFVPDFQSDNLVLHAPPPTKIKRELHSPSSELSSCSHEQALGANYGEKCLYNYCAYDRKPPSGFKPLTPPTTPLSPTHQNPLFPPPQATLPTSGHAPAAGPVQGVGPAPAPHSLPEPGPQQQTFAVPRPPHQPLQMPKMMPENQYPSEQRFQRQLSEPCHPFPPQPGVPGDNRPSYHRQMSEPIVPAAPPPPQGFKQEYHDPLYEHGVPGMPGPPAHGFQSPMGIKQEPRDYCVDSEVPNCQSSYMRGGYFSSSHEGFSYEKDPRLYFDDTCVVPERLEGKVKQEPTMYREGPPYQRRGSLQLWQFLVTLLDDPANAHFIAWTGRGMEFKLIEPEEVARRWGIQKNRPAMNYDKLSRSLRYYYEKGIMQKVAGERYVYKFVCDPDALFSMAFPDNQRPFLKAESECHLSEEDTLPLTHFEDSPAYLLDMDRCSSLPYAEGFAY
Chain of ELF4 (Q99607 whole entry): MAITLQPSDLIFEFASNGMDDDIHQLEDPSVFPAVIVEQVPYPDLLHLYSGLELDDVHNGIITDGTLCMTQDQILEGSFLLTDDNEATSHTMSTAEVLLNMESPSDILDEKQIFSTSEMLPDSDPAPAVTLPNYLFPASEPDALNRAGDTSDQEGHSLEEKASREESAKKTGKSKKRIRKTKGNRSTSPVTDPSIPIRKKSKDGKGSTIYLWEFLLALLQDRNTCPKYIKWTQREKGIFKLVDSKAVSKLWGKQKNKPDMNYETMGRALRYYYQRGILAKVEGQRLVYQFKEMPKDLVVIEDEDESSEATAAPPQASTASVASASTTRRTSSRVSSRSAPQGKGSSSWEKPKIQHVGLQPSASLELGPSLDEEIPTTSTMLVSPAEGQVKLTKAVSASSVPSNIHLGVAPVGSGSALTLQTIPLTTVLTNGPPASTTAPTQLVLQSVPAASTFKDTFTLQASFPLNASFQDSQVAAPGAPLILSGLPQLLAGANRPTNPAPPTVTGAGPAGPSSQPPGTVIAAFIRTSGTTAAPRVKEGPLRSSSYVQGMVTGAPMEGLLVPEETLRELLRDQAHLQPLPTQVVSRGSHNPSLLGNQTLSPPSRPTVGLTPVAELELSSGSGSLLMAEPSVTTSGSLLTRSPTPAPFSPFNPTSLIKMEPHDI
Chain of ETV6 (P41212 whole entry): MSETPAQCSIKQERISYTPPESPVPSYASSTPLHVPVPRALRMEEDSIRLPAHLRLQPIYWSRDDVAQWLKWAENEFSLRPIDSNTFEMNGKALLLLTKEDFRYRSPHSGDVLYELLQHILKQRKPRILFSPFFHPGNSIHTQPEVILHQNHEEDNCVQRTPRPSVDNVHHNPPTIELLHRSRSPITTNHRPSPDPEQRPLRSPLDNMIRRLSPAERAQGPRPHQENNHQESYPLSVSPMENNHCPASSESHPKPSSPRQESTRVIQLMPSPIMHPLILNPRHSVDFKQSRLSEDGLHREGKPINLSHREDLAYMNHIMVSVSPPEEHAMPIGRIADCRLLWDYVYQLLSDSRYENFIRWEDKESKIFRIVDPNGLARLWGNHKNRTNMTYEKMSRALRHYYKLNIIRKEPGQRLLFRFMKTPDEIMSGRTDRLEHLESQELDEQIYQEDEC
Chain of CRX (O43186 whole entry): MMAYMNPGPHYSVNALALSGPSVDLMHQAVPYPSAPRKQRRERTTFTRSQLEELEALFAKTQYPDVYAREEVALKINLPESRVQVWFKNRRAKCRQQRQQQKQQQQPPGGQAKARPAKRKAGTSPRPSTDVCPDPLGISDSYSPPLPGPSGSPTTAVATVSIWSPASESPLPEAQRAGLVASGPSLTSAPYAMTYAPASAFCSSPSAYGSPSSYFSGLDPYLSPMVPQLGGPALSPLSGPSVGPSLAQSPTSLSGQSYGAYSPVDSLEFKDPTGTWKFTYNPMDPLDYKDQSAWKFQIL
Chain of HSF1 (Q00613 whole entry): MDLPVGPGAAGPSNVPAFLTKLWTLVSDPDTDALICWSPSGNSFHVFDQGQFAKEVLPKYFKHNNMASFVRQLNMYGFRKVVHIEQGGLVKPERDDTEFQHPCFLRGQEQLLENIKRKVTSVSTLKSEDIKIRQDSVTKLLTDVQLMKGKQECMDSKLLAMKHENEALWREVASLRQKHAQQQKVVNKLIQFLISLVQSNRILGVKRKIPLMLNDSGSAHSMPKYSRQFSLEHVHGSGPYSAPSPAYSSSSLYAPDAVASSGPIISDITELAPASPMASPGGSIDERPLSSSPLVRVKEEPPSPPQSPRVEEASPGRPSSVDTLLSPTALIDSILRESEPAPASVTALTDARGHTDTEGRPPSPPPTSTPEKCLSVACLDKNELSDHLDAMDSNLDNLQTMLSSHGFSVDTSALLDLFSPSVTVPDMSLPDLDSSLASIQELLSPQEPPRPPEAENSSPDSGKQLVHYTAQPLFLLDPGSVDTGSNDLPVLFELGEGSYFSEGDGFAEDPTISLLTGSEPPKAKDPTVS
Chain of ETV1 (P50549 whole entry): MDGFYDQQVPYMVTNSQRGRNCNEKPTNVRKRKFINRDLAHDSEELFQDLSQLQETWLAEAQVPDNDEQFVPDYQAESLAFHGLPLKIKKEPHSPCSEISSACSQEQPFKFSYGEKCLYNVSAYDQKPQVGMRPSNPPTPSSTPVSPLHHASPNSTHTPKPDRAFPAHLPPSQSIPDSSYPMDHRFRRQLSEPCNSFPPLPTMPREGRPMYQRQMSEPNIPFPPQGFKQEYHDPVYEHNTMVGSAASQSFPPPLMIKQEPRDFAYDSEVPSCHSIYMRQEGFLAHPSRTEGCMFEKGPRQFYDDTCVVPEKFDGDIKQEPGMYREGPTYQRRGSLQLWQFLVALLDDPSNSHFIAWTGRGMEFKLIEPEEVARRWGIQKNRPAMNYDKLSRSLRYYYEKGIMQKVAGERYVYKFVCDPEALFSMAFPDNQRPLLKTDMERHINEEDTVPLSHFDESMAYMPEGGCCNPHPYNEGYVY

For ACAAGC, the binding signal (FEV) was 1.09 fold enrichment (6-mer frequency, TF over GST control), the binding signal (ETV5) was 1.12 fold enrichment (6-mer frequency, TF over GST control) and the binding signal (HSF1) was 1.01 fold enrichment (6-mer frequency, TF over GST control). For the same sequence, the binding signal (ELF4) was 1.13 fold enrichment (6-mer frequency, TF over GST control), the binding signal (ELK4) was 1.12 fold enrichment (6-mer frequency, TF over GST control) and the binding signal (ETV2) was 1.06 fold enrichment (6-mer frequency, TF over GST control). For the same sequence, the binding signal (ELF3) was 1.07 fold enrichment (6-mer frequency, TF over GST control), the binding signal (CRX) was 1.07 fold enrichment (6-mer frequency, TF over GST control) and the binding signal (ETV1) was 1.16 fold enrichment (6-mer frequency, TF over GST control). For the same sequence, the binding signal (ERF) was 1.15 fold enrichment (6-mer frequency, TF over GST control), the binding signal (ETV3L) was 1.11 fold enrichment (6-mer frequency, TF over GST control) and the binding signal (ETS2) was 1.18 fold enrichment (6-mer frequency, TF over GST control). For the same sequence, the binding signal (SPDEF) was 1 fold enrichment (6-mer frequency, TF over GST control), the binding signal (ETV7) was 1.01 fold enrichment (6-mer frequency, TF over GST control) and the binding signal (ELF5) was 1.02 fold enrichment (6-mer frequency, TF over GST control). The binding signal (ETV3) was 1.13 fold enrichment (6-mer frequency, TF over GST control) and the binding signal (ETV6) was 1.09 fold enrichment (6-mer frequency, TF over GST control).

From publication PMC7862700, “An all-to-all approach to the identification of sequence-specific readers for epigenetic DNA modifications on cytosine”
